# Compounds with a hit are over-represented: about 4.1% of the library has one in this group of screens.
# ABHD5-PLIN5 inh = blocks binding of human ABHD5 to perilipin-5. Q00G26+Q8WTS1. Split G. princeps luciferase complementation, luminescence, 4 h. inhibition, % at 4 µM. hit rate 0.78% among 360,000;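 active = inhibition above the mean inhibition across every tested compound plus 3 SD, cut at about 22% in these data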;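 also: 0% = DMSO only wells and the 100% control is not disclosed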
# MBD2 inh = inhibitors of human MBD2 binding to methylated oligonucleotide; TR-FRET; inhibition, % at 4.4 µM; hit rate 0.31% among 370,000; Q9UBB5; in the data active = inhibition above about 13%
# UHRF1 binding = UHRF1 methyl-DNA binding inhibition; Q96T88; UHRF1 binding to methylated oligo, TR-FRET; inhibition, % at 4.4 µM; hit rate 0.75% among 370,000; in the data active = inhibition above about 21%;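 also: UHRF1 SRA domain binding a hemimethylated CpG hairpin DNA probe; 0% = median of test compound wells and 100% = reference inhibitor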
# Target sequence (Q96T88 whole entry, looked up, the tested form may be a part): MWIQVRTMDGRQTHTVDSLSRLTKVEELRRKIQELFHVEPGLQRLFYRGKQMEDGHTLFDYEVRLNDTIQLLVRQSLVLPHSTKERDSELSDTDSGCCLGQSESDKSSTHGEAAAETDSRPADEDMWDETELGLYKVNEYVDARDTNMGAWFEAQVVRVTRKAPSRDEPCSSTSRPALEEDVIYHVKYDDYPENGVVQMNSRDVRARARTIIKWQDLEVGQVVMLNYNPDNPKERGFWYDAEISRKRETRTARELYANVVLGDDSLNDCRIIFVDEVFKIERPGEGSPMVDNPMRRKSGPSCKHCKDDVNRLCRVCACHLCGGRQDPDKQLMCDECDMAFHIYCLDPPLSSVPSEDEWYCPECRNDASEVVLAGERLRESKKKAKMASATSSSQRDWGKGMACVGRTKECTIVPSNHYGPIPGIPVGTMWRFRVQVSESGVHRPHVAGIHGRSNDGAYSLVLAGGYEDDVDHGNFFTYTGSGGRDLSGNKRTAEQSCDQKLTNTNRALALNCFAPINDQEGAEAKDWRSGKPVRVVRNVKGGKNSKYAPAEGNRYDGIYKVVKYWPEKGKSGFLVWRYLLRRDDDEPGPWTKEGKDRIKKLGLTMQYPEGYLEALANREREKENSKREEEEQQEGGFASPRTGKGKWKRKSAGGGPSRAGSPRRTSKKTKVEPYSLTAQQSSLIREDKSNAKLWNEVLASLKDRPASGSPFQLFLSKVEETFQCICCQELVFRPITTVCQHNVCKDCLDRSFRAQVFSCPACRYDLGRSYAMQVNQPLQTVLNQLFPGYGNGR
# PRMT1 inh = PRMT1 (human) inhibition, primary screen. AID 652257. Q99873. recombinant PRMT1, activity-based probe fluorescence polarization. hit rate 1.3% among 370,000. inhibition, % at 2.79 µM;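 active = inhibition above about 21% made by adding two undisclosed values, limit read from the data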
# LEDGF integ inh = blocks HIV-1 LEDGF/p75-dependent DNA integration | TR-FRET IN-LEDGF/p75 DNA integration, Eu/Cy5 | inhibition, % at 3.7 µM | hit rate 0.64% among 370,000;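 active = inhibition above the screen-wide mean plus 3 SD, cut at about 13% in these data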;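 also: signal is the Cy5 over europium emission ratio at 671 and 618 nm; 0% = plate median of compound wells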
# rCAG RNA binder = molecules binding r(CAG) RNA repeats; inhibition, % at 3 µM; r(CAG) RNA repeat, TO-PRO-1 dye displacement fluorescence; hit rate 1.3% among 370,000;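 active = inhibition above the plate cutoff, the mean of all test compounds on that plate plus 3 SD, cut at about 35% in these data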;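 also: 0% = DMSO alone and 100% = 100 µM mitoxantrone as full dye displacement; higher means more dye released from RNA so lower well fluorescence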
# rCAG binder conf = r(CAG) RNA repeat binding, confirmation. shares compounds with rCAG RNA binder. TO-PRO-1 dye displacement fluorescence. inhibition, % at 3 µM. hit rate 70% among 4,300;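 active = inhibition above a per-plate cutoff, the mean inhibition of sample wells plus 3 SD, cut at about 35% in these data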;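 also: loss of TO-PRO-1 fluorescence as compound displaces dye from 1x1 AA loop RNA; 0% = DMSO only wells and 100% = 100 µM mitoxantrone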
# DNA CAG counter = disrupts DNA CAG TO-PRO-1 complex, flagging rCAG hits | inhibition, % at 3 µM | d(CAG) DNA oligo TO-PRO-1 dye displacement, fluorescence | hit rate 94% among 4,300 | shares compounds with rCAG RNA binder;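 active = inhibition above its plate's cutoff, the mean test-well inhibition plus 3 SD, cut at about 4.8% in these data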;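 also: 0% = DNA dye mix with DMSO and 100% = 100 µM mitoxantrone; hits displace the dye from DNA and so lower well fluorescence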
# DNA CAG DR = counter-screen for rCAG binders: inhibitors of DNA CAG TO-PRO-1 complex; shares compounds with rCAG RNA binder; DNA CAG/GTC duplex TO-PRO-1 dye displacement fluorescence; IC50, µM; hit rate 20% among 250; AID 686960; in the data active = IC50 below about 10 µM
# Numbers without * were called inactive; i = inactive; . = no result given.
SMILES,ABHD5-PLIN5 inh,MBD2 inh,UHRF1 binding,PRMT1 inh,LEDGF integ inh,rCAG RNA binder,rCAG binder conf,DNA CAG counter,others
O=C(C1=NN[C@@H]2C(=O)N(c3cccc(C(F)(F)F)c3)C(=O)[C@H]12)C(c1ccccc1)c1ccccc1,-2.6,-0.1,-2.3,0.5,-0.6,54.5*,26.6,8.9*,
CC(C)CSC1=NSC2=NC(=O)/C(=C\c3ccccc3)C(=N)N12,-7.7,-2.6,-0.7,-2.0,-1.3,75.6*,39.0*,9.9*,
Cc1ccc(S(=O)(=O)N2[C@@H](c3ccc(C(C)(C)C)cc3)C(C(=O)O)=CC[C@H]2c2cccc(Cl)c2)cc1,-7.1,-5.9,-0.3,6.9,3.8,87.8*,74.8*,41.0*,
CCOC(=O)Cc1csc(NS(=O)(=O)c2ccc3c4c(cccc24)C(=O)N3CC)n1,1.7,-3.1,0.9,2.4,-2.4,55.8*,46.8*,13.2*,
CCCOc1ccc2ccccc2c1/C=C1\SC(=O)NC1=O,-4.5,0.5,0.8,0.5,-2.1,53.2*,43.8*,13.0*,
COC(=O)[C@@H](Cc1ccccc1)N[C@H](/C=C/c1ccccc1)[C@@H](O)Cc1ccccc1,.,2.0,-2.9,1.2,1.4,2.7,.,.,
O=c1cc(-c2ccc(Br)cc2)[nH][nH]1,-57.1,-0.3,1.9,-1.1,5.1,16.3,.,.,
CCOc1cc([N+](=O)[O-])cc(/C=C2/NC(=O)N(Cc3ccccc3F)C2=O)c1O,1.5,-4.6,-8.0,5.6,-6.4,45.6*,46.6*,13.8*,
Cc1nn(-c2cccc(C(F)(F)F)c2)c(Cl)c1/C=N/Nc1cccc(C(=O)O)c1,-1.7,-2.6,-0.7,5.2,0.3,44.0*,57.2*,19.2*,
O=C1NC(=O)/C(=C/c2ccc(-c3cc(C(=O)O)ccc3Cl)o2)S1,-6.2,0.6,10.6,6.4,6.6,53.1*,52.1*,14.7*,
Cc1cccc(NC(=O)CSc2nc(-c3ccccc3)c(C#N)c(=O)[nH]2)c1C,2.2,-5.2,-0.2,4.1,-0.8,33.0,.,.,
COc1ccc(S[C@]2(C(=O)N3CCCC3)CC(=O)N(C(=O)Nc3ccc(C)c(Cl)c3)[C@@H]2c2ccc(OC)cc2)cc1,.,-0.3,-0.8,2.6,0.7,8.2,.,.,
O=C(CC1Sc2ccccc2NC1=O)NCc1cccc(Cl)c1 (configuration not stated),2.2,6.3,-1.1,-5.7,0.8,-4.2,.,.,
COc1ccc(/C(C)=N/NC(=O)Cc2cc(=O)[nH][nH]2)cc1OC,.,-3.5,-4.9,-4.7,4.7,2.5,.,.,
CCOC(=O)c1cccc(NC(=O)CN(C)S(=O)(=O)c2ccc(Br)s2)c1,.,-0.6,1.3,2.6,-3.8,1.9,.,.,
COc1ccc(-c2csc(NC(=S)NC(=O)/C=C/c3ccco3)n2)cc1OC,2.6,-2.4,2.7,0.9,4.5,22.1,.,.,
CN(C1CCCC1)C1CCN(C(=O)CNC(=O)/C=C/c2ccccc2)CC1,1.5,-4.0,3.5,-3.6,-0.9,8.1,.,.,
CC(C)=CCC[C@H](C)CC1Cc2[nH]c(=S)[nH]c(=O)c2C(c2ccc(F)cc2)O1 (some centres not stated),-16.3,1.4,-1.1,-0.7,3.9,34.4,.,.,
O=C(NC(=S)Nc1cc(C(F)(F)F)ccc1Cl)c1ccccc1,-0.6,-2.5,-3.0,-3.9,1.8,0.8,.,.,
COc1ccccc1/C=C/C=c1\sc2nc(=O)c(Cc3ccccc3)nn2c1=O,-9.3,4.1,-0.1,19.0,5.3,40.4*,49.9*,21.5*,
O=S(=O)(Nc1nc2ccc(S(=O)(=O)N3CCCCC3)cc2s1)c1ccccc1,-4.3,-5.1,-1.7,4.4,1.9,71.6*,64.7*,28.3*,
N#Cc1c(-c2ccccc2)nc(SCC(=O)Nc2ccc(OC(F)(F)Cl)cc2)[nH]c1=O,-2.5,-2.9,2.2,0.5,0.9,90.3*,84.6*,57.9*,
COC(=O)[C@]12C[C@H](CC(=O)NCc3ccccc3)C(=O)N(Cc3ccccc3)C1=C[C@H](C(C)(C)C)O[C@@H]2C,.,-6.2,-1.0,1.7,-5.0,0.6,.,.,
CCN1C(=O)/C(=C2\SC(=S)N(NC(=O)c3ccccc3O)C2=O)c2ccccc21,-8.2,-4.3,0.8,9.1,0.8,76.5*,86.3*,57.8*,
BrC(=C\c1ccccc1)/C=N/Nc1ccc2nncn2n1,11.4,0.9,4.0,2.1,-1.4,7.3,.,.,
SMILES,ABHD5-PLIN5 inh,MBD2 inh,UHRF1 binding,PRMT1 inh,LEDGF integ inh,rCAG RNA binder,rCAG binder conf,DNA CAG counter,others
CC(=O)Nc1cccc(-c2cc(C(C)=O)c3n(c2=O)CCC3)c1,.,0.2,-1.5,-2.1,-1.1,1.7,.,.,
CC(=O)c1ccc(OCc2c(-c3ccccc3)nnn2CC(=O)NS(=O)(=O)c2ccc(C)cc2)cc1,12.8,-1.2,-1.9,-1.6,8.1,48.4*,60.4*,15.2*,
Cc1ccc(N=Nc2c(O)[nH]c(=O)[nH]c2=O)cc1S(=O)(=O)Nc1ccc(Br)cc1,-7.1,-2.6,1.7,3.7,1.4,36.2*,31.8,10.6*,
CC(C)(C)c1ccc(S(=O)(=O)NC(=O)C2(C)CCN2C(=O)c2cccc3ccccc23)cc1 (configuration not stated),1.7,-1.3,2.7,4.4,1.3,57.0*,52.1*,16.2*,
Cc1cc(NS(=O)(=O)c2ccc3c(c2)CCC(=O)N3)ccc1Cl,.,-2.8,-0.8,-8.4,-4.3,.,.,.,
COc1cc(NC(=O)Nc2nc(C(N)CCc3ccccc3)cs2)cc(OC)c1OC (configuration not stated),2.4,-1.1,0.5,-3.6,-1.7,35.4*,29.8,1.5,
O=C1NC(=O)C2(CCc3ccccc32)N1 (configuration not stated),3.2,-6.0,-1.6,-1.2,-0.1,0.0,.,.,
O=[N+]([O-])c1ccc(-c2nc(Nc3cccc(O)c3)c3ccccc3n2)cc1,0.1,-3.9,-0.4,4.4,1.7,47.8*,28.2,13.0*,
COC(=O)[C@]12C[C@H](CC(=O)NCCCN3CCCC3=O)C(=O)N(Cc3ccco3)C1=C[C@H](COCc1ccccc1)O[C@@H]2C,.,-0.4,-2.0,1.7,-1.0,7.1,.,.,
Cc1ccc(S(=O)(=O)Nc2cccc(S(=O)(=O)Nc3ccccc3C(=O)O)c2)c(C)c1,-1.9,6.2,0.1,4.4,-0.8,66.7*,64.9*,26.4*,
CCOC(=O)c1c(NC(=O)C2C3C=CC(C3)C2C(=O)O)sc2c1CCC(CC)C2 (configuration not stated),4.9,0.1,7.8,-0.9,3.9,38.3*,64.1*,23.6*,
